About 45 (2%) of roughly 2,000 compounds were called active. The full list was thinned out, with actives kept by preference. Unmarked numbers belong to inactive results.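 How the source made its calls: active means inhibition above the mean of all tested compounds plus 3 SD (cut at about 49% in these data); inactive means the rest.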

Perilipin-5 (Homo sapiens) + 1-acylglycerol-3-phosphate O-acyltransferase ABHD5 (Homo sapiens), sequence (Q00G26 whole entry, looked up): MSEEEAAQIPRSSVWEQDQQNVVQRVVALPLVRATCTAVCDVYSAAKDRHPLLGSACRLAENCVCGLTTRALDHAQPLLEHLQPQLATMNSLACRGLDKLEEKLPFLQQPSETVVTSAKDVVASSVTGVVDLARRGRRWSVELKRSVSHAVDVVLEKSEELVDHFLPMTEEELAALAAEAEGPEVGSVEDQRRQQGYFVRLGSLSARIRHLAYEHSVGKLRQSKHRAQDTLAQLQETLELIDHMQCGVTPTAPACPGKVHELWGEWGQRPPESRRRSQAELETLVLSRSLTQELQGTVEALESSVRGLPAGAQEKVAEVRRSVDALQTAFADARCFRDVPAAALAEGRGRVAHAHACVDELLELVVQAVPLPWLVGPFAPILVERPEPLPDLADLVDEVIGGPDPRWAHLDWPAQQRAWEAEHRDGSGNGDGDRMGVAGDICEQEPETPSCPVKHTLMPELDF
Perilipin-5 (Homo sapiens) + 1-acylglycerol-3-phosphate O-acyltransferase ABHD5 (Homo sapiens), sequence (Q8WTS1 whole entry, looked up): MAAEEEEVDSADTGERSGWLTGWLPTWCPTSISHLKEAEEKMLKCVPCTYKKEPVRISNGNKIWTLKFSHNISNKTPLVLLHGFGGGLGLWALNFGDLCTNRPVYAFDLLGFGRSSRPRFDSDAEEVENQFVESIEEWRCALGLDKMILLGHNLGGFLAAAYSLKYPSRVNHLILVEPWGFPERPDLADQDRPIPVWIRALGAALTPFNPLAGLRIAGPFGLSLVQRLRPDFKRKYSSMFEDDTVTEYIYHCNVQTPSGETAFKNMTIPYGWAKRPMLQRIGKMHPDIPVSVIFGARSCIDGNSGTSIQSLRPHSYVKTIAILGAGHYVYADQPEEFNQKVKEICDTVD

This assay has as its target Perilipin-5 (Homo sapiens) + 1-acylglycerol-3-phosphate O-acyltransferase ABHD5 (Homo sapiens) (UniProt Q00G26+Q8WTS1). The assay is described as follows: ABHD5-PLIN5 interaction inhibitors, pilot screen, cell lysate, split luciferase complementation, luminescence, NIH validation set (AID 493035).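 On inhibition: 0% = DMSO only wells while the 100% control is not stated.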 The following applies: split G. princeps luciferase complementation, lysates, 4 h; at 7.9 µM, active compounds read high.
As to `CC(=O)N(CCC(Cc1ccccc1)c1ccco1)Cc1ccco1` (stereo not drawn), the inhibition (in general, the drop in the measured response relative to a control, in per cent) was 39.1%.
For `Cn1cc(/C=C/C(=O)c2ccccc2)c2ccccc21`, the inhibition was 13.7%.
With `CN1/C(=C\C=Nc2ccccc2)C(C)(C)c2ccccc21` the figure was 14.1%; with `Cc1ccc2c(CC(=O)O)coc2c1`, -6.46%.
Regarding `O=C(/C=C/c1ccccc1)c1ccccc1`, the inhibition was 69.7% (active).
For `O=C(O)CCCCCCNC(=O)c1cncc(O)c1`, the inhibition is -6.1%.
Consider `CCOc1cc2c(cc1OCC)C(c1ccccc1)N(c1ccc(C(=O)O)cc1)C(=O)C2` (stereo not drawn), for which the inhibition is 5.15%.
On to `CCOC(=O)C(Cc1cc(C(C)=O)ccc1OC(C)C)C(=O)OCC`, for which the inhibition is -3.49%.
With `O=C(c1ccc(Cl)cc1)C1CCCN(C(=O)/C=C/c2ccccn2)C1` (stereo not drawn), the inhibition is 8.56%.
Consider `CC(=O)N/C(=C/c1ccc2c(c1)OCO2)C(=O)NCCO`, for which the inhibition was 2.23%.
The result for `COc1ccc(N2CCN(C(=S)NCc3ccccc3)CC2)cc1` reads 10.2%.
With `Nc1ccc(-c2nc3ncccc3o2)c(Cl)c1` the figure was -10.8%.
Turning to `COc1cc(OC)c2c(C)c(Cl)c(=O)oc2c1`, the inhibition was -6.84%.
As for `COc1ccc(NC(=O)C2CSC3c4ccccc4C(=O)N23)cc1` (stereo not drawn), the inhibition was 4.85%.
With `COc1ccccc1C(=O)Oc1ccc2c(c1)O/C(=C\c1ccncc1)C2=O` the figure was 35.9%.
Take `COc1cc(/C=C(\C#N)C(=O)N2CCc3ccccc32)ccc1O`: the inhibition is 50.3% (active).
Take `COC(=O)C1=C(C)NC(C)=C(C(=O)OC)C1c1ccccc1[N+](=O)[O-]`: the inhibition result is “active”.
Take `Cc1cc(C)c(NC(=O)NC(=O)C(Cl)(Cl)Cl)c(C)c1`: the inhibition was -18.5%.
On to `CC(=O)OC(CC(=O)O)C[N+](C)(C)C` (stereo not drawn), for which the inhibition is -14.8%.
The result for `O=C(CCCCCCCC(=O)c1ccccc1)c1ccccc1` reads -4.5%; that for `COC(=O)c1ccc(C(=O)OC)c(NC(=O)C(C)C)c1`, -13.5%.
Consider `O=C(/C=C/c1ccc2c(c1)OCO2)NCc1ccc(F)cc1`, for which the inhibition is 1.71%.
As to `N#C/C(=C/c1ccccc1)C(=O)NCc1ccccc1`, the inhibition is 62.6% (active).
Consider `COc1ccc(-c2cc(C(=O)N3CCOCC3)c3cc(C)ccc3n2)cc1`, for which the inhibition is -3.27%.
The result for `COc1ccc(C2=CC(=O)C=CC2=O)cc1` reads 69.1% (active); that for `Nc1ccc2cn[nH]c2c1`, -10.6%; that for `CC/C(=C1/C(=O)CC(C)(C)C(C(=O)OC)C1=O)N1CCCC1` (stereo not drawn), 6.45%.
`COc1cccc2cc(-c3ccccc3)c(=O)oc12`: the inhibition was -4.71%.
Turning to `CC(=O)N[C@@H](CS)C(=O)O`, the inhibition was -2.08%.
For the compound `COc1ccc(/C=C2\CCc3ccccc3C2=O)c(OC)c1OC`, the inhibition is -7.62%.
Turning to `COc1cc(C(=O)Nc2cccc(-c3nnc(-c4ccco4)o3)c2)ccc1OC(C)=O`, the inhibition is -3.44%.
As to `COc1ccc2cc(-c3nc4ccccc4n3C)c(=O)oc2c1`, the inhibition was -5.19%.
As to `O=C(CN1CC[n+]2c(-c3cccs3)csc21)c1ccc(Br)cc1`, the inhibition was 51.8% (active).
`N#C/C(C(N)=O)=c1/ccc2c(c1)N1C3=C(CCCC3)CC3CCCCC31N=2` (stereo not drawn): the inhibition was 25.4%.
Turning to `COC(=O)C1=C(C)N(Cc2ccco2)C(=O)/C1=C\c1ccc([N+](=O)[O-])cc1`, the inhibition was 84.5% (active).
Regarding `CC(C)C[C@H](NC(=O)[C@@H]1Cc2ccccc2CN1C(=O)OC(C)(C)C)C(=O)NCC1CCC(C(=O)O)CC1` (stereo partly drawn), the inhibition was -1.68%.
Regarding `O=C(O)C1[C@H]2C(=O)N(C3CCCC3)C[C@]23C=C[C@H]1O3` (stereo partly drawn), the inhibition was -13.3%.
`CCOc1ccc(CC2c3cc(OCC)c(OCC)cc3CCN2C(=O)CN2CCN(C)CC2)cc1OCC` (stereo not drawn): the inhibition was -0.88%.
As to `CSCCC(NC(C)=O)C(=O)Oc1ccc2c3c(c(=O)oc2c1)CCCC3` (stereo not drawn), the inhibition was 1.97%.
With `CCCOc1ccc(-c2cc(C(=O)NCC3CCCO3)c3ccccc3n2)cc1` (stereo not drawn) the figure was -0.81%.
`COc1ccc(NC(=O)C2C(=O)N(CCO)C3(C)CC2c2ccccc2O3)cc1` (stereo not drawn): the inhibition is -8.28%.
With `N/C(=N\OC(=O)/C=C/c1ccccc1)c1ccc(Br)cc1` the figure was -11.8%.
For `COc1ccccc1C(CC(=O)Nc1ccccc1C)c1ccc(OC(C)C)cc1` (stereo not drawn), the inhibition was 1.65%.
The result for `COc1c(C)cc(C(=O)C2CCCN(Cc3ccc(Oc4ncccn4)cc3)C2)cc1C` (stereo not drawn) reads -0.46%; that for `O=C(/C=C/c1ccccc1)NC(=O)c1ccccc1O`, 12.7%; that for `CC(C)N1C(=O)/C(=C\c2nc3ccccc3c(=O)[nH]2)c2ccccc21`, 64.9% (active).
With `O=C(O)Cc1ccc(O)c(F)c1` the figure was -5.48%; with `N#C/C(=C\c1ccc(O)c(O)c1)C(=O)NCCCc1ccccc1`, 28.2%.
Take `Cc1ccc2[nH]c3c(=O)n(CCCN4CCN(C)CC4)cnc3c2c1`: the inhibition is -5.12%.
The result for `CCOC(=O)C1=C(C)N[C@@]2(O)c3ccccc3C(=O)[C@@]12O` reads 10.3%; that for `COc1ccc(OC(C)C(=O)Nc2ccccc2F)cc1` (stereo not drawn), 2.02%; that for `COc1ccc([C@H]2[C@H](C(=O)OC(C)(C)C)N3N=Cc4ccccc4C3C23C(=O)c2ccccc2C3=O)cc1OC` (stereo partly drawn), 0.07%.
With `COC(=O)C1=C(C)NC(C)=C([N+](=O)[O-])C1c1ccccc1C(F)(F)F` (stereo not drawn) the figure was -2.75%; with `O=C(Nc1ccc(Oc2c(F)c(F)c(F)c(F)c2F)cc1)OC1CCN2Cc3ccccc3N=C12` (stereo not drawn), 69.3% (active).
As for `CCCC(CCC)C(=O)OC1C[C@H]2CC[C@@H](C1)[N+]2(C)C` (stereo partly drawn), the inhibition is -9.28%.
For the compound `COC(=O)c1ccc(=O)n(Cc2ccco2)c1`, the inhibition is 18.6%.
As to `COc1ccc(C(=O)Nc2ccccc2C(=O)NC(Cc2c[nH]c3ccccc23)C(=O)O)cc1` (stereo not drawn), the inhibition is 1.79%.
For the compound `O=C(O)C1Cc2ccccc2CN1S(=O)(=O)c1ccccc1` (stereo not drawn), the inhibition was 3.15%.
For the compound `C=CCC1(O)C(=O)N2C(=C1C(=O)N1CCOCC1)c1ccccc1CC2(C)C` (stereo not drawn), the inhibition was 0.31%.
Consider `O=C(c1ccco1)N(CCC(c1ccccc1)c1ccco1)Cc1ccco1` (stereo not drawn), for which the inhibition was 58.6% (active).
The result for `CCS(=O)(=O)Nc1cc(OC)c(OC)cc1Cc1nccc2cc(OC)c(OC)cc12` reads -5.76%.
`O=C1N[C@@H](Cc2cnc[nH]2)C(=O)N2CCC[C@@H]12`: the inhibition was -13.3%.
The result for `CCOC(=O)C1=C(C)NC(C)=C(C(=O)OC)C1c1cccc([N+](=O)[O-])c1` (stereo not drawn) reads 3.99%.
